Reference: PubChem BioAssay AID1026 (Columbia University Molecular Screening Center, 2008)
Unmarked numbers belong to inactive results. No rule for the calls is given here.

Target: Bifunctional epoxide hydrolase 2 (Homo sapiens) (UniProt P34913)
Test: sEH inhibitor concentration-response potency, dose response, biochemical, human sEH, fluorescence, Infinite200 (AID 1026)
Settings: recombinant human sEH, fluorogenic substrate, at 0.2 µM, active compounds read high

Sequence of Bifunctional epoxide hydrolase 2 (Homo sapiens) (P34913 whole entry, looked up): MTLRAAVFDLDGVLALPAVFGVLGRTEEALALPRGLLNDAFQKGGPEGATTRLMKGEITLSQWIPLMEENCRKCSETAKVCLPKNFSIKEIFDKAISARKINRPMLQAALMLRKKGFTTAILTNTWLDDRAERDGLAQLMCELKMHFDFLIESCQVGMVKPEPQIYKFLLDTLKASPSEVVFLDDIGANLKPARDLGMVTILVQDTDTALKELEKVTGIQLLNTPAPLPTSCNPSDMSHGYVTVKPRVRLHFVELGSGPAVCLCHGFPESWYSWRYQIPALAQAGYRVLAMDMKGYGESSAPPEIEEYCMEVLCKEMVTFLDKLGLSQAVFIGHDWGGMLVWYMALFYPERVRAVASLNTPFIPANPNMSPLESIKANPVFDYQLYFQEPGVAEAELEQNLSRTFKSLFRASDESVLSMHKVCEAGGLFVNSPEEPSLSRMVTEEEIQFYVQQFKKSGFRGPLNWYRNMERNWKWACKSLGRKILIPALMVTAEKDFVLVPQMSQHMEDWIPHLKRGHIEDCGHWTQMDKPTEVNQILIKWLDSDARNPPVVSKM

SMILES | inhibition [%]
O=C1CSc2ccc(C(=O)NCCC3=CCCCC3)cc2N1 | 51.9
CCC(C)[C@H](NC(=O)NCc1ccccc1Cl)C(=O)OC (stereo partly specified) | 48.1
Cc1ccc(NC(=O)NCCCc2ccccc2)cc1 | 48.7
O=C(CCCN1C(=O)c2ccccc2C1=O)Nc1ccc(S(=O)(=O)N2CCCCC2)cc1 | 58
CC1CCCCN1C(=O)NC12CC3CC(CC(C3)C1)C2 (stereo unspecified) | 16.8
Cc1cc2nc(-c3ccc(SCC(=O)N4CCc5ccccc54)nc3)[nH]c2cc1C | 56.7
CCn1c(C(=O)N2CCCC(C(=O)NCCCc3ccccc3)C2)cc2sccc21 (stereo unspecified) | 65.6
Cc1ccccc1CSCCNC(=O)CCSc1ccccc1 | 44.2
CC(=O)NC(=S)Nc1ccc(NC(=O)COc2ccc(Cl)cc2Cl)cc1 | 44.2
COc1ccc(CNC(=O)/C=C/c2cc3c(cc2Br)OCO3)cc1 | 58.5
O=C(NCCC1=CCCCC1)c1ccc(Cl)c(S(=O)(=O)N2CCOCC2)c1 | 68.1
CCOc1ccc(NC(=O)NCCCSC2CCCCC2)cc1 | 54.6
COc1ccc(NC(=O)N2CCC(c3nc(-c4cccs4)no3)CC2)cc1 | 62.9
O=C(N/N=C/c1ccc(O)cc1)c1csc2ccccc12 | 54.5
CC(C)c1ccc(NC(=O)NC2CCN(CC(=O)Nc3cccc4ccccc34)CC2)cc1 | 62.2
Cc1ccccc1-c1nc(CN2CCC(C(=O)NCCC3=CCCCC3)CC2)c(C)o1 | 55.6
